Measurements: PMC9838217, “Structure of SALL4 zinc finger domain reveals link between AT-rich DNA binding and Okihiro syndrome”
Changes are numbered by the printed parent chain.

Key:
Assay in all cases: HT-SELEX; high values mean tight binding
Settings in all cases: protein: recombinant; vector His6-GST; dsDNA, one strand shown
[1] = target: T1, SALL4 ZFC4 WT (HT-SELEX) (Mus musculus, UniProt Q8BX22 870-940)
T1 sequence: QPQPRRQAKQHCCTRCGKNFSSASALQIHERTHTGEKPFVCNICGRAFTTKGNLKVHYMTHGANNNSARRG
Procedure, shortened: (§1)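 DNA from a random library (1.5 µg in the first cycle, 200 ng afterwards) was incubated with purified recombinant mouse SALL4 zinc finger cluster 4, residues 870–940 (1 µg), for 10 min at room temperature in 100 µl buffer: 10 mM Tris–HCl pH 7.5, 50 mM NaCl, poly(dI-dC), DTT. Bound complexes were pulled down on Ni2+ beads, washed and PCR-amplified, and the selection was repeated for up to 6 cycles in triplicate. MiSeq reads were scanned for 6-mers, and binding signal is each canonical k-mer's read fraction as fold change over the initial random library.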

[2] = target: T2, SALL4 ZFC4 R900W (HT-SELEX) (Mus musculus, UniProt Q8BX22 870-940, R900W)
T2 sequence: T1 sequence with R31W
Procedure, shortened: as §1

[3] = target: T3, SALL4 ZFC4 G921D (HT-SELEX) (Mus musculus, UniProt Q8BX22 870-940, G921D)
T3 sequence: T1 sequence with G52D
Procedure, shortened: as §1

Row | Sequence | binding signal [1] | binding signal [2] | binding signal [3]
1 | AGACTG | 0.764 ± 0.0533 fold-change vs cycle 0 | 0.926 ± 0.0316 fold-change vs cycle 0 | 0.92 ± 0.0254 fold-change vs cycle 0
2 | CTATGA | 1.49 ± 0.114 fold-change vs cycle 0 | 1.43 ± 0.0544 fold-change vs cycle 0 | 1.42 ± 0.104 fold-change vs cycle 0
3 | CTAAAA | 1.62 ± 0.0677 fold-change vs cycle 0 | 1.63 ± 0.131 fold-change vs cycle 0 | 1.51 ± 0.106 fold-change vs cycle 0
4 | CATTGG | 0.754 ± 0.0443 fold-change vs cycle 0 | 0.867 ± 0.0514 fold-change vs cycle 0 | 0.924 ± 0.0186 fold-change vs cycle 0
5 | TGGTAA | 1.41 ± 0.0525 fold-change vs cycle 0 | 1.47 ± 0.055 fold-change vs cycle 0 | 1.4 ± 0.0814 fold-change vs cycle 0
6 | CCAACG | 0.347 ± 0.0246 fold-change vs cycle 0 | 0.388 ± 0.0249 fold-change vs cycle 0 | 0.505 ± 0.0781 fold-change vs cycle 0
7 | GGAACC | 0.444 ± 0.034 fold-change vs cycle 0 | 0.539 ± 0.0289 fold-change vs cycle 0 | 0.622 ± 0.0467 fold-change vs cycle 0
8 | CACGTG | 0.391 ± 0.0518 fold-change vs cycle 0 | 0.459 ± 0.0227 fold-change vs cycle 0 | 0.562 ± 0.0574 fold-change vs cycle 0
9 | CACTGG | 0.426 ± 0.00956 fold-change vs cycle 0 | 0.508 ± 0.0154 fold-change vs cycle 0 | 0.615 ± 0.0147 fold-change vs cycle 0
10 | AAAACC | 0.956 ± 0.0539 fold-change vs cycle 0 | 1.05 ± 0.0465 fold-change vs cycle 0 | 1.1 ± 0.0332 fold-change vs cycle 0
11 | AGGGTC | 0.434 ± 0.029 fold-change vs cycle 0 | 0.524 ± 0.0447 fold-change vs cycle 0 | 0.649 ± 0.0851 fold-change vs cycle 0
12 | CAACCC | 0.417 ± 0.0301 fold-change vs cycle 0 | 0.488 ± 0.0225 fold-change vs cycle 0 | 0.582 ± 0.0463 fold-change vs cycle 0
13 | AAAGAG | 1.26 ± 0.0407 fold-change vs cycle 0 | 1.46 ± 0.0773 fold-change vs cycle 0 | 1.33 ± 0.0951 fold-change vs cycle 0
14 | TCAGGA | 0.887 ± 0.0551 fold-change vs cycle 0 | 1.02 ± 0.0319 fold-change vs cycle 0 | 1.03 ± 0.0207 fold-change vs cycle 0
15 | GCTCAC | 0.361 ± 0.0205 fold-change vs cycle 0 | 0.415 ± 0.0136 fold-change vs cycle 0 | 0.554 ± 0.021 fold-change vs cycle 0
16 | ATTTCG | 1.02 ± 0.0756 fold-change vs cycle 0 | 0.985 ± 0.0219 fold-change vs cycle 0 | 1.06 ± 0.0262 fold-change vs cycle 0
17 | GATGTA | 1.358 ± 0.0117 fold-change vs cycle 0 | 1.425 ± 0.0112 fold-change vs cycle 0 | 1.34 ± 0.0458 fold-change vs cycle 0
18 | ACTCTG | 0.817 ± 0.0779 fold-change vs cycle 0 | 0.914 ± 0.0491 fold-change vs cycle 0 | 0.937 ± 0.0411 fold-change vs cycle 0
19 | ATTCAC | 1.32 ± 0.0734 fold-change vs cycle 0 | 1.45 ± 0.0876 fold-change vs cycle 0 | 1.38 ± 0.121 fold-change vs cycle 0
20 | CGGTAG | 0.351 ± 0.018 fold-change vs cycle 0 | 0.418 ± 0.01 fold-change vs cycle 0 | 0.514 ± 0.0341 fold-change vs cycle 0

Row | Sequence | binding signal [1] | binding signal [2] | binding signal [3]
21 | CGACTC | 0.311 ± 0.0133 fold-change vs cycle 0 | 0.391 ± 0.0309 fold-change vs cycle 0 | 0.53 ± 0.0873 fold-change vs cycle 0
22 | AGTATA | 2.16 ± 0.0916 fold-change vs cycle 0 | 2.13 ± 0.148 fold-change vs cycle 0 | 1.85 ± 0.204 fold-change vs cycle 0
23 | ACAATG | 1.23 ± 0.0338 fold-change vs cycle 0 | 1.34 ± 0.0389 fold-change vs cycle 0 | 1.32 ± 0.0407 fold-change vs cycle 0
24 | AAGATA | 2.25 ± 0.105 fold-change vs cycle 0 | 2.22 ± 0.148 fold-change vs cycle 0 | 1.9 ± 0.223 fold-change vs cycle 0
25 | AGACTC | 0.806 ± 0.0153 fold-change vs cycle 0 | 0.928 ± 0.0387 fold-change vs cycle 0 | 1.01 ± 0.0334 fold-change vs cycle 0
26 | ACGTCT | 0.744 ± 0.0352 fold-change vs cycle 0 | 0.85 ± 0.0392 fold-change vs cycle 0 | 0.941 ± 0.0281 fold-change vs cycle 0
27 | ACCCAA | 0.736 ± 0.034 fold-change vs cycle 0 | 0.839 ± 0.0217 fold-change vs cycle 0 | 0.873 ± 0.0335 fold-change vs cycle 0
28 | CCTGAG | 0.502 ± 0.0217 fold-change vs cycle 0 | 0.614 ± 0.0126 fold-change vs cycle 0 | 0.691 ± 0.0156 fold-change vs cycle 0
29 | CTGCTA | 0.699 ± 0.028 fold-change vs cycle 0 | 0.757 ± 0.0335 fold-change vs cycle 0 | 0.816 ± 0.0523 fold-change vs cycle 0
30 | CGTCCA | 0.318 ± 0.0103 fold-change vs cycle 0 | 0.381 ± 0.0253 fold-change vs cycle 0 | 0.504 ± 0.0811 fold-change vs cycle 0
31 | ACCAAC | 0.731 ± 0.0183 fold-change vs cycle 0 | 0.8162 ± 0.00324 fold-change vs cycle 0 | 0.883 ± 0.0212 fold-change vs cycle 0
32 | ACATAG | 1.3 ± 0.0172 fold-change vs cycle 0 | 1.35 ± 0.0801 fold-change vs cycle 0 | 1.34 ± 0.0894 fold-change vs cycle 0
33 | CGATGA | 0.734 ± 0.0173 fold-change vs cycle 0 | 0.797 ± 0.0326 fold-change vs cycle 0 | 0.875 ± 0.0214 fold-change vs cycle 0
34 | AAGAAC | 1.29 ± 0.0399 fold-change vs cycle 0 | 1.49 ± 0.0657 fold-change vs cycle 0 | 1.38 ± 0.123 fold-change vs cycle 0
35 | GTAAAC | 1.27 ± 0.0422 fold-change vs cycle 0 | 1.39 ± 0.0625 fold-change vs cycle 0 | 1.32 ± 0.0873 fold-change vs cycle 0
36 | TACAGA | 1.3 ± 0.0338 fold-change vs cycle 0 | 1.38 ± 0.0448 fold-change vs cycle 0 | 1.33 ± 0.0789 fold-change vs cycle 0
37 | ATTATG | 2.78 ± 0.17 fold-change vs cycle 0 | 1.94 ± 0.0249 fold-change vs cycle 0 | 1.74 ± 0.121 fold-change vs cycle 0
38 | GACCGA | 0.327 ± 0.0131 fold-change vs cycle 0 | 0.4 ± 0.0327 fold-change vs cycle 0 | 0.52 ± 0.0745 fold-change vs cycle 0
39 | GCCTTA | 0.573 ± 0.0273 fold-change vs cycle 0 | 0.685 ± 0.0271 fold-change vs cycle 0 | 0.783 ± 0.0268 fold-change vs cycle 0
40 | ATGTGG | 0.714 ± 0.021 fold-change vs cycle 0 | 0.787 ± 0.0136 fold-change vs cycle 0 | 0.851 ± 0.0464 fold-change vs cycle 0

Row | Sequence | binding signal [1] | binding signal [2] | binding signal [3]
41 | CCGTAG | 0.35 ± 0.01 fold-change vs cycle 0 | 0.427 ± 0.0139 fold-change vs cycle 0 | 0.516 ± 0.0548 fold-change vs cycle 0
42 | CTGACC | 0.426 ± 0.0325 fold-change vs cycle 0 | 0.52 ± 0.0363 fold-change vs cycle 0 | 0.621 ± 0.0521 fold-change vs cycle 0
43 | CCTAAG | 0.941 ± 0.0158 fold-change vs cycle 0 | 1.05 ± 0.0579 fold-change vs cycle 0 | 1.05 ± 0.0419 fold-change vs cycle 0
44 | GTATTA | 2.23 ± 0.186 fold-change vs cycle 0 | 1.98 ± 0.125 fold-change vs cycle 0 | 1.76 ± 0.141 fold-change vs cycle 0
45 | ACCTCA | 0.854 ± 0.0441 fold-change vs cycle 0 | 0.976 ± 0.0441 fold-change vs cycle 0 | 1.04 ± 0.0599 fold-change vs cycle 0
46 | TCTGCA | 0.609 ± 0.0257 fold-change vs cycle 0 | 0.678 ± 0.019 fold-change vs cycle 0 | 0.747 ± 0.0393 fold-change vs cycle 0
47 | GTGAGA | 0.859 ± 0.0299 fold-change vs cycle 0 | 0.971 ± 0.0233 fold-change vs cycle 0 | 0.986 ± 0.0119 fold-change vs cycle 0
48 | GTGTGA | 0.748 ± 0.0198 fold-change vs cycle 0 | 0.881 ± 0.0312 fold-change vs cycle 0 | 0.9 ± 0.0278 fold-change vs cycle 0
49 | CGTTTC | 0.628 ± 0.029 fold-change vs cycle 0 | 0.738 ± 0.0101 fold-change vs cycle 0 | 0.794 ± 0.021 fold-change vs cycle 0
50 | TCTTCA | 1.42 ± 0.033 fold-change vs cycle 0 | 1.6 ± 0.094 fold-change vs cycle 0 | 1.48 ± 0.131 fold-change vs cycle 0
51 | AGGGGA | 0.532 ± 0.0414 fold-change vs cycle 0 | 0.608 ± 0.0303 fold-change vs cycle 0 | 0.671 ± 0.0432 fold-change vs cycle 0
52 | TGATAA | 2.35 ± 0.175 fold-change vs cycle 0 | 2.08 ± 0.2 fold-change vs cycle 0 | 1.87 ± 0.208 fold-change vs cycle 0
53 | GACGTC | 0.306 ± 0.00649 fold-change vs cycle 0 | 0.386 ± 0.024 fold-change vs cycle 0 | 0.522 ± 0.0468 fold-change vs cycle 0
54 | ATGTGA | 1.31 ± 0.0395 fold-change vs cycle 0 | 1.44 ± 0.0647 fold-change vs cycle 0 | 1.39 ± 0.0509 fold-change vs cycle 0
55 | CAACAC | 0.658 ± 0.0239 fold-change vs cycle 0 | 0.8 ± 0.0226 fold-change vs cycle 0 | 0.849 ± 0.0276 fold-change vs cycle 0
56 | AATGGA | 1.38 ± 0.0388 fold-change vs cycle 0 | 1.47 ± 0.0617 fold-change vs cycle 0 | 1.39 ± 0.0841 fold-change vs cycle 0
57 | CCTCAG | 0.494 ± 0.0292 fold-change vs cycle 0 | 0.591 ± 0.0293 fold-change vs cycle 0 | 0.666 ± 0.0425 fold-change vs cycle 0
58 | AGTTTC | 1.25 ± 0.0447 fold-change vs cycle 0 | 1.33 ± 0.0345 fold-change vs cycle 0 | 1.3 ± 0.112 fold-change vs cycle 0
59 | ATGACA | 1.36 ± 0.0915 fold-change vs cycle 0 | 1.41 ± 0.0578 fold-change vs cycle 0 | 1.39 ± 0.11 fold-change vs cycle 0
60 | CCTCTA | 0.817 ± 0.034 fold-change vs cycle 0 | 0.915 ± 0.0455 fold-change vs cycle 0 | 0.953 ± 0.0421 fold-change vs cycle 0
